Bioassay records (PubChem BioAssay)
Shown are actives, neighbours in structure and some others; about 3.6% of the full set was active somewhere.
ClpP mod = qHTS Assay for Activators of ClpP | ATP-dependent Clp protease proteolytic subunit (Bacillus subtilis (strain 168)), P80244 | purified B. subtilis ClpP, FRET peptide cleavage, 20 min | Potency, µM (doses to about 57.5 µM) | actives 1.9% (n = 340,000); active = well fitted falling curve with a large enough effect; inconclusive = small, poorly fitted or top-dose-only effect; inactive = no such curve, though single readings can be large or run the other way; also: the source files actives as falling curves though it sought activators and does not explain the sign; nearly all actives have a fitted effect of over 65% in size
Target sequence (P80244 whole entry, looked up): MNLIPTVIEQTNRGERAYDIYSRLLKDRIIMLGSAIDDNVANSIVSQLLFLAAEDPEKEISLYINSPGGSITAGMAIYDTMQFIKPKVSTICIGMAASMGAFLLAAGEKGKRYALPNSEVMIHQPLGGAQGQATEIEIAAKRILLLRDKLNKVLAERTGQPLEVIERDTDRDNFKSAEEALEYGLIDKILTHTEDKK
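ClpP 10 microg/mL final, pH 8 Tris/KCl buffer with BSA, glycerol, Tween-20; compound pinned in; FRET-FV substrate; RT 20 min; Ex320/Em430; ΔFRET vs ADEP 5.8 microM, DMSO, no enzyme.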
TDP43 rescue = qHTS of TDP-43 Inhibitors. Potency, µM (highest dose often 46.1 µM), actives largely listed as activators. TDP-43 expressing yeast growth rescue, BacTiter-Glo, 24 h. actives 1.8% (n = 410,000); also: nearly all actives have a fitted effect of over 50% in size
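Growth rescue of TDP-43-toxic yeast measured as ATP luminescence (BacTiter-Glo). Cells grown to mid-log in raffinose, induced in galactose at OD600=0.02, exposed to compound 24 hr at 30 deg C.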
FUS suppressor = qHTS for Suppressors of FUS Proteinopathy: Primary screen using FUS-linked yeast assay; Potency, µM (top dose mostly 76.6 µM), actives largely listed as activators; S. cerevisiae FUS-expressing, growth rescue, OD600, 24 h; actives 0.24% (n = 390,000); also: nearly all actives have a fitted effect of over 55% in size
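Steps: raffinose overnight preculture; dilution to OD 0.005 in 2% galactose minimal medium; compound addition (concentration series); 24hr at 30C, 99% humidity; absorbance read at 600 nm.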
aSyn rescue = qHTS of alpha-syn Inhibitors; Yeast expressing alpha-synuclein, growth rescue, BacTiter-Glo, 24 h; Potency, µM (highest dose often 46.1 µM), actives largely listed as activators; actives 0.14% (n = 370,000); AID 652106, 2013; also: nearly all actives have a fitted effect of over 65% in size
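Readout is rescue of growth in alpha-synuclein-expressing yeast, so inhibitors of toxicity appear as activators. Growth after 24 hr at 30 deg C in galactose medium is quantified by luminescence.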
Mm-Cpn inhibitor = Inhibitors of TCP-1 ring complex (TRiC) of Methanococcus maripaludis (MmCpn): qHTS; purified Mm-Cpn ATPase, ADP Transcreener TR-FRET; Potency, µM (doses to about 76.9 µM), hits mostly inhibitors; actives 0.031% (n = 330,000); AID 504842, 2011; also: nearly all actives have a fitted effect of over 80% in size
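Purified archaeal Mm-CPN (25nM final) preincubated 10 min at 37degC with compound, then 10uM ATP for 30 min at 37degC; ADP measured by HTRF Transcreener TR-FRET; buffer 30 mM TRIS pH 7.4, 100mM KCl, 5mM MgCl2, 1mM DTT.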
Abeta rescue = qHTS for compounds that reverse cellular toxicity of Amyloid beta (A-beta) peptide in yeast: Primary Screen; yeast expressing A-beta42, growth rescue, OD600, 48 h; response scale: 0% DMSO, 100% iron-clioquinol control; Potency, µM (titrated, usually from 46.1 µM), usual class: activators; actives 0.063% (n = 410,000); also: nearly all actives have a fitted effect of over 55% in size
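Yeast A-beta toxicity model in growth medium with pinned compounds, 48 h at 30 C; growth read as absorbance at 600 nm. Normalized to FeCl3/clioquinol equimolar mix (positive) and DMSO (negative).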
Numbers stand for hits; n = inactive; u = inconclusive; x = no result shown; [ ] = remark or other dose. Unless noted, calls follow the shape of the dose curve; as a rule, active = well fitted curve in the direction sought with a large enough effect; inconclusive = small, poorly fitted or top-dose-only effect, or another doubt; inactive = no such curve, though single readings can be large; an effect the other way counts as inactive or inconclusive.

SMILES	ClpP mod	TDP43 rescue	FUS suppressor	aSyn rescue	Mm-Cpn inhibitor	Abeta rescue
Cc1cc2occ(CC(=O)N(C)CC(=O)Nc3ccccc3C(F)(F)F)c2cc1C	n	20µM	n	n	n	n
CC(=NCCCn1ccnc1)c1c(C)[nH]n(-c2ccc([N+](=O)[O-])cc2)c1=O	x	n	n	n	40µM	n
COC(=O)c1ccc(Cn2ccc3ccc(-c4ccc5ccn(Cc6ccc(OC)cc6)c5c4)cc32)cc1	x	x	n	x	x	x
Cc1cccc(S(=O)(=O)c2c(N)n(/N=C/c3cccnc3)c3nc4ccccc4nc23)c1	n	n	n	n	n	n
O=C(Cc1ccc(F)cc1)c1ccc(O)cc1O	n	13µM	n	n	n	n
COc1ccccc1N1CCN(C(=O)c2ccc3c(Cl)c4c(nc3c2)CCCC4)CC1	n	20µM	u	n	n	n
Cc1cc2nnc(SC(C)C)n2c2ccccc12	28µM	u	n	n	n	n
O=C(OC12CCCN(C1)/C(=C/c1cccc(Cl)c1)C2)c1ccc(F)cc1 (stereo not given)	x	x	n	x	x	x
N/C(=N\OC(=O)CCCc1ccccc1)c1cccnc1	n	n	x	n	n	n
CC(C)(C)c1ccc(/C=C/C(=O)N2CCOCC2)cc1	22µM	n	x	n	n	n
CC1(Cc2ccc(F)cc2)C(=O)Nc2c(Cl)cccc21 (stereo not given)	n	28µM	n	13µM	x	n
CC(C)CCNC(=O)C(c1cccnc1)N(CCc1ccccc1)C(=O)Cn1nnc2ccccc21 (stereo not given)	18µM	n	n	n	n	n
CCNc1nnc(-c2ccc(C)cc2)o1	20µM	n	n	n	n	n
CCNc1nc(NC(C)C)nc(SCCOc2ccc(C)cc2)n1	n	13µM	n	n	n	n
O=c1cc(-c2ccccc2)nc(SCc2nc(-c3cccc(C(F)(F)F)c3)no2)[nH]1	n	n	n	x	x	n
O=C(c1ccc([N+](=O)[O-])cc1)N1CCC(Cc2ccccc2)CC1	x	n	n	n	n	n
COc1ccc(S(=O)(=O)c2c(Nc3ccccc3F)sc(C(=O)c3cccc(OC)c3)c2N)cc1	n	n	n	x	x	n
Cc1nc(-c2coc3cc(O)c(C)cc3c2=O)cs1	n	n	n	n	n	n
CCOc1ccc(NC(=O)c2nc3nc(C)cc(C(F)F)n3n2)cc1	n	n	n	x	x	n
N/C(=N\OC(=O)C12CC3CC(CC(C3)C1)C2)c1ccncc1	n	13µM	n	n	n	n
CC(CNC(=O)Cn1c(-c2cccs2)cc2ccccc21)c1ccccc1 (stereo not given)	16µM	n	n	x	x	n
CCCCc1cccc2[nH]cc(C)c12	x	x	n	x	x	x
CCn1c(CN2CCCCC2)nc2cc(NC(=O)c3ccc([N+](=O)[O-])cc3)ccc21	n	n	n	x	x	n
C/C=C(\NNC(C)=O)c1ccc(O)cc1	n	x	x	n	x	x
O=C(/C=C/c1ccccc1)CC(O)(c1ccccc1)C(F)(F)C(F)F (stereo not given)	n	u	n	n	n	n
SMILES	ClpP mod	TDP43 rescue	FUS suppressor	aSyn rescue	Mm-Cpn inhibitor	Abeta rescue
CS(=O)(=O)c1ncc(Cl)c(C(=O)N2CCN(c3cccc(Cl)c3)CC2)n1	n	13µM	n	n	x	n
Cc1ccc(C2CC(c3ccc(Cl)cc3)=NNC2=O)cc1 (stereo not given)	n	22µM	n	n	n	n[9.22 µM]
CCCn1c(SCC(=O)c2ccc3c(c2)NC(=O)CO3)nc2ccccc21	n	14µM	n	n	n	n
COCCN(C(=O)COC(=O)COc1ccc2c(c1)CCC2)c1c(N)n(Cc2ccccc2)c(=O)[nH]c1=O	n	n	n	n	n	n
O=C(O)c1cccc(COc2cccc3ccccc23)c1	n	35µM	n	n	x	n
O=S(=O)(Nc1ccc2c(c1)OCCO2)c1ccc2oc3ccccc3c2c1	n	u	n	25µM	n	n
CCS(=O)(=O)N1CCC(C(=O)NCCC(C)C)CC1	n	n	n	x	x	n
COc1cc(C(=O)NCC(=O)OCC(=O)c2cccc3ccccc23)cc(OC)c1OC	n	n	13µM	n	n	n
CC(=O)OCc1c(-c2ccccc2)c2cc([N+](=O)[O-])ccc2n1C	x	n	n	n	n	n
O=C(Nc1cc(Cl)cc(Cl)c1)c1cnn2c1NC(=C1CC1)C=C2C(F)F	n	x	x	n	x	x
CCOC(=O)C1=C(C)NC(C)=C(C(=O)OCC)C1c1c(F)c(F)c(F)c(F)c1F	x	x	x	n	x	x
C[C@H]([C@@H](N)C(=O)N[C@@H](C(=O)O)[C@@H]1O[C@H](n2ccc(=O)[nH]c2=O)[C@@H](O)[C@H]1O)[C@@H](O)c1ccc(O)cn1	n	4.47µM	n	n	n[15.4 µM]	u
Cc1c(C)c2ccc(OCC(=O)N3CCOCC3)c(C)c2oc1=O	x	x	n	n	n	n
COc1cc(OC)c(OC)cc1/C=C/c1nc2cc3ccccc3cc2c(=O)n1-c1ccc(F)cc1F	n	n	n	x	x	n
O=C(NC(=S)Nc1ccc(F)cc1)C1CCCCC1	n	n	n	n	n	5µM
C=C1CCC[C@]2(C)C[C@H]3OC(=O)C(CN4CCCCC4CO)[C@H]3CC12 (stereo not given in full)	u	12.6µM	n	n	n	n
O=C(Cc1ccc([N+](=O)[O-])cc1)Nc1nnc(C2CC2)s1	25.1µM	n	x	n	n	n
CCNc1nc(NCC)n2c(SC(C)C(=O)c3ccc(C)cc3)nnc2n1 (stereo not given)	n	n	x	n	n	n
Cc1ccc(C)c(NC(=O)CN2CCN(C3CCCCC3)C(=O)C2=O)c1	n	n	n	x	x	n
